N-glyco inh: N-linked glycosylation inhibition; reporter increase, % at 12.5 µM; AID 588692; actives 0.23% (n = 360,000); D54 ERlucT glycosylation luciferase reporter, 24 h; percent of 100 nM tunicamycin response;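 active = mean luciferase reporter signal, scaled so untreated is 0 and the glycosylation-blocking control 100, at or above a set limit in every replicate; inconclusive = mean reaches the limit but not every replicate does; inactive = mean below the limit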;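 also: luciferase carries N-glycosylation sites so blocking glycosylation raises the light; 0% = median of neutral control wells and 100% = median of 100 nM tunicamycin wells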
RAD52 inh: RAD52 (human) annealing inhibition | inhibition, % at 18.7 µM | P43351 | recombinant RAD52 DNA annealing, FRET fluorescence | actives 0.46% (n = 360,000);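 active = every replicate showing at least 50% inhibition; inconclusive = mean inhibition at least 50% but not in every replicate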
AF4-AF9 inh: MLL-AF4/AF9 protein interaction inhibition | P42568 | AlphaScreen, biotin-AF4 peptide binding to FLAG-AF9 | inhibition, % at 10 µM | actives 0.47% (n = 350,000) | AID 651704;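 active = every replicate reaching a set inhibition limit, whatever the replicate mean, cut at about 25% in these data; inconclusive = mean inhibition reaches that limit but some replicates miss it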;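 also: 0% = plate neutral control median and 100% = total signal loss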
RAD54 inh: blocks human RAD54 Holliday junction branch migration. Q92698. FAM/BHQ fluorescence. inhibition, % at 10.4 µM. actives 0.14% (n = 360,000). AID 602329;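 active = mean normalized replicate activity at least 40 and at least half of replicates scoring 40 or more; inconclusive = only one of the two criteria met; inactive = mean below 40 and under half of replicates reaching 40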;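 also: 0% = median of neutral control wells and 100% = median of positive control wells; inhibitors cause a drop in the FAM fluorescence signal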
Target sequence (Q92698 whole entry, looked up): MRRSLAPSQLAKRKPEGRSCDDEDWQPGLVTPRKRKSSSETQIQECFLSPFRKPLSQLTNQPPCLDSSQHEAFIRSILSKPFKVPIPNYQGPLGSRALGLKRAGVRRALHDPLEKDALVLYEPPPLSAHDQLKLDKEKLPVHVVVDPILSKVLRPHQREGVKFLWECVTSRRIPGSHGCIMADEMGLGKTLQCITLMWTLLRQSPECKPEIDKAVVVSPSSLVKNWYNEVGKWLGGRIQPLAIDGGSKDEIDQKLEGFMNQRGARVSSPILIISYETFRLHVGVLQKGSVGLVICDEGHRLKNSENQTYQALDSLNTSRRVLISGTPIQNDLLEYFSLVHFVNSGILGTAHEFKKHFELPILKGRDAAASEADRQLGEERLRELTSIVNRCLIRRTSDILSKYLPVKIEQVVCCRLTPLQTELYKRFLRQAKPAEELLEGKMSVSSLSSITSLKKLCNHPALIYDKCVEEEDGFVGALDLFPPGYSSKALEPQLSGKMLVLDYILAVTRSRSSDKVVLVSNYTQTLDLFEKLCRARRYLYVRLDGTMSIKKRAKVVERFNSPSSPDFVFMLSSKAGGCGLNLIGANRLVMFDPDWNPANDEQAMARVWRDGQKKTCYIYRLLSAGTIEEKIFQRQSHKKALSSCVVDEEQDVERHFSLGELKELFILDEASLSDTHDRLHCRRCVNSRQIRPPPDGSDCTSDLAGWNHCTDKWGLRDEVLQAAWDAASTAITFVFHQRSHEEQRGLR
Casp6 inh: inhibitors of human caspase-6; actives 0.53% (n = 350,000); inhibition, % at 12.5 µM; P55212; purified caspase-6, Z-VEID-R110 cleavage fluorescence;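 active = mean inhibition across replicates at least about 35%, with every replicate also reaching that limit, limit read from the data; inconclusive = only one of the two criteria met; inactive = neither criterion met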;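 also: 0% = median of neutral control wells and 100% = no fluorescence left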
Active calls of the source: *; ? = inconclusive; · = not tested or not shown. Most compounds without a hit are left out; they make up all but 1.2% or so of the library.

SMILES	N-glyco inh	RAD52 inh	AF4-AF9 inh	RAD54 inh	Casp6 inh
NC(=O)NCC#Cc1ccc2c(c1)[C@]1(C(=O)N2)[C@H](c2ccccc2OCCO)N2[C@H](c3ccccc3)[C@H](c3ccccc3)OC(=O)[C@H]2[C@@H]1C(=O)N1CCCCCCC1	·	-23.1	2.8	·	-3.5
CC(=O)NC(c1ccccc1)c1nc(-c2cccc(F)c2)cs1 (centres undefined)	0.2	-33.2	8.0	-11.2	2.0
CCN1C(=O)C2(SC(NC(C)=O)=NN2C(C)=O)c2cc(C)cc(C)c21 (centres undefined)	5.1	-0.3	49.8*	2.5	1.8
COc1ccc(N=C2S/C(=C\c3ccc(OCC(=O)O)cc3)C(=O)N2CCc2c[nH]c3ccccc23)cc1	-2.7	-26.3	35.3*	·	82.5*
C[C@@H]1CN([C@@H](C)CO)C(=O)Cc2cc(NC(=O)Cc3ccccc3)ccc2O[C@@H]1CN(C)C	·	2.1	-1.0	-9.9	-0.6
COc1ccc(Cl)cc1NC(=O)CN(C)CC(=O)Nc1ccc(Br)cc1	-0.1	-5.5	-3.8	·	-8.3
COc1cccc(CN2CC3(C2)CN(C(=O)C2CC2)[C@H](CO)c2c3c3ccc(OC)cc3n2C)c1	·	·	27.3*	·	·
CCC(=O)N1C[C@H](C)[C@H](OC)CN(C)C(=O)c2ccc(NC(=O)c3cnccn3)cc2OC[C@H]1C	·	-9.4	0.1	0.9	-1.7
Cn1ccc2c(N3CCOCC3)cc3c(c21)C1CCC3C1 (centres undefined)	1.7	-10.3	26.2*	-12.4	2.5
O=C(O)c1c2c(nc3ccc(S(=O)(=O)N4CCC(C(=O)NCc5ccc(Cl)cc5)CC4)cc13)CCCC2	0.4	-37.8	2.4	-21.3	64.5*
COc1ccc(-c2ccc(C(=O)NCc3ccc(N4CCN(C)CC4)cc3)c3occc23)c(C)c1	-7.6	34.5	36.9*	-3.0	0.4
CCCNC(=O)N1CC2(CN(Cc3cccc(OC)c3)C2)c2c([nH]c3cc(OC)ccc23)[C@H]1CO	·	0.7	36.2*	·	0.5
O=C(C[C@@H]1CC[C@@H]2[C@H](COC[C@@H](O)CN2S(=O)(=O)c2ccc(F)cc2)O1)NCC1CCCCC1	·	71.2*	?	0.6	4.8
Cc1noc(C)c1NC(=O)N(C)C[C@H]1Oc2ccc(NC(=O)Nc3ccc(F)cc3)cc2CC(=O)N([C@@H](C)CO)C[C@H]1C	·	0.7	-3.3	-1.9	0.5
C[C@H](CO)N1C[C@H](C)[C@@H](CN(C)C(=O)c2ccncc2)OCCCC[C@H](C)Oc2ccc(NS(=O)(=O)c3cn(C)cn3)cc2C1=O	·	-3.1	-7.4	11.3	-1.9
O=C(C1CCCC1)N1CC[C@@H]2[C@@H](CO)Nc3ccc(-c4cccc(F)c4)cc3[C@@H]21	·	-8.4	25.1*	·	2.1
O=C(Nc1cccc2c(=O)[nH][nH]c(=O)c12)c1ccc([N+](=O)[O-])cc1	2.9	-15.4	-6.0	7.5	41.6*
CCCNC(=O)N1CC2(CN(Cc3cccc(OC)c3)C2)c2c([nH]c3cc(OC)ccc23)[C@@H]1CO	·	2.9	31.9*	·	4.9
C[C@H]1CN([C@@H](C)CO)S(=O)(=O)c2ccc(-c3cncnc3)cc2O[C@@H]1CN(C)C(=O)C1CCCCC1	·	4.1	1.5	-3.4	·
COC(=O)CCC(=O)OC1(C)C(=O)C=C2C=C(C3CC3)N(CCCCO)C=C2C1=O (centres undefined)	2.3	-12.1	-1.9	-16.2	37.4*
CCCC#Cc1cnc2c(c1)C(=O)N([C@H](C)CO)C[C@H](C)[C@@H](CN(C)C)O2	·	15.7	-0.8	-7.2	1.7
CCNC(=S)N1CCN(c2ccc([N+](=O)[O-])cc2)CC1	0.1	·	·	0.7	·
CCOc1cc(N2CCOCC2)c(OCC)cc1NC(C)C(=O)N1CCN(CC)CC1 (centres undefined)	8.1	5.6	5.6	·	70.2*
CCOC(=O)[C@]12CCC=C1N(Cc1ccc(Cl)cc1Cl)C(=O)[C@H](CC(=O)NCCC(C)C)C2	·	-10.8	2.4	·	0.3
COc1cccc(NC(=O)Nc2ccc3c(c2)C(=O)N(C)C[C@H](OC)[C@@H](C)CN[C@H](C)CO3)c1	·	67.5*	15.3	23.5	-0.9
COCCNc1nc(SC)nc2sc3c(c12)CCN(C)C3	-2.4	10.0	-1.1	9.9	-5.9
Cc1c(Br)c(=O)oc2c(Br)c(O)c(O)cc12	2.6	-18.2	3.4	·	46.8*
CCN(CC)CCCNC(=O)C(C)n1nc(C)c2sc3ccccc3c2c1=O (centres undefined)	-0.8	·	·	·	·

Source: PubChem (Broad Institute)
